Screening data (PubChem)
USP1-UAF1 inh: USP1/UAF1 (human) deubiquitinase inhibition | Potency, µM (series often up to 57.1 µM), without a hit: at the highest dose activity change, negative = inhibition, hits mostly inhibitors | actives 0.23% (n = 390,000) | recombinant USP1/UAF1, Ub-Rhodamine cleavage fluorescence | AID 743255; further: potency means the concentration at half of the fitted maximal effect; nearly all actives have a fitted effect of over 60% in size
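High-throughput fluorogenic screen: 1nM USP1/UAF1 complex, Ub-Rho substrate 150nM final, 50mM HEPES pH 7.8 with 0.5mM EDTA, 0.1 mg/ml BSA, 1mM TCEP and 0.01% Tween-20.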
TrxR1 inh: inhibitors of rat thioredoxin reductase 1. O89049. Potency, µM (titrated, usually from 114 µM), inactives show at the top dose activity change, negative = inhibition, actives largely listed as inhibitors. actives 1% (n = 390,000). recombinant rTrxR1, NADPH fluorescence consumption, selenite substrate; further: potency means the concentration at half of the fitted maximal effect; nearly all actives have a fitted effect of over 65% in size
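Rat TrxR1 (90 nM in the dispensed reagent) was pre-reduced with 400 uM NADPH for 5 min at room temperature, then incubated with compound for 15 min. After 400 uM selenite was added, NADPH fluorescence (Ex 340/Em 450 nm) was followed for 8 min.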
TrxR1 substrate: rat thioredoxin reductase 1 substrate activity; O89049; purified TrxR1 substrate turnover, NADPH consumption readout; Potency, µM (titrated, usually from 114 µM), for inactives: top-dose activity change, negative = substrate turnover; actives 0.01% (n = 390,000); further: potency means the concentration at half of the fitted maximal effect; nearly all actives have a fitted effect of over 50% in size
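Rat TrxR1, dispensed at 90 nM, was prereduced with 400 uM NADPH (final) for 5 min at ~22 deg C, then incubated with compound 15 min before 400 uM selenite. A first-read NADPH fluorescence drop versus no-compound background flagged substrates.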
FBPA coupling cs: counter-screen for Giardia aldolase inhibitors: coupling enzyme system. coupling enzyme system counterscreen, AmpLite Red fluorescence. activity change, negative = inhibition, % at 58.2 µM, hits read low. actives 0.67% (n = 290,000). AID 2472; in the data active means activity change below about -30%
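Compounds tested against the coupling enzymes alone at 57.5 uM final; readout was AmpLite Red fluorescence (525/598 nm) after 20 min at RT.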
GALK inh: inhibitors of human galactokinase | Purified GALK, Kinase-Glo residual ATP luminescence | Potency, µM (doses to about 57.5 µM), for the others: at the top dose activity change, negative = inhibition, usual class: inhibitors | actives 0.007% (n = 270,000); further: potency means the concentration at half of the fitted maximal effect
Target sequence (P51570 whole entry, looked up): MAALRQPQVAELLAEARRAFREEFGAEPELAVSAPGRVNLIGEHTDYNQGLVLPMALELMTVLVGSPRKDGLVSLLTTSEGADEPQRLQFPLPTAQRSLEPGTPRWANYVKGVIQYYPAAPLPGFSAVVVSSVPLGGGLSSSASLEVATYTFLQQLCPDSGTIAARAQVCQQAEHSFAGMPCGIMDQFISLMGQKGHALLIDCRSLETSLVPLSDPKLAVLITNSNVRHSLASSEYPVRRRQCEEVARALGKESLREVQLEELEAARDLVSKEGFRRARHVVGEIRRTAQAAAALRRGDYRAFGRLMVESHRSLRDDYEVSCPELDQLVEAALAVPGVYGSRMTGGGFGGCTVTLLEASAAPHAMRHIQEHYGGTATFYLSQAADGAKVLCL
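GALK at 5 nM final was combined with compound, 35 uM ATP and 100 uM galactose in HEPES pH8.0 with MgCl2 and DTT. The reaction ran one hour at room temperature before luminescent ATP detection.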
An asterisk follows results filed as active; ? = inconclusive; . = not tested or not shown; ! = not confirmed by another sample; [ ] = remark or other dose. This is a sample that favours compounds with a hit; in the whole collection about 1.5% have one here. Unless noted, the call rests on the fitted dose curve; in most records, active means well fitted curve in the direction sought with a large enough effect; inconclusive means small, poorly fitted or top-dose-only effect, or another doubt; inactive means no such curve, though single readings can be large; an effect the other way counts as inactive or inconclusive. On the % scale 0 is the no-effect control and ±100 the full control effect.

SMILES | USP1-UAF1 inh | TrxR1 inh | TrxR1 substrate | FBPA coupling cs | GALK inh
CCOP(=O)(C1=C(O)C(=O)C(C(C)(C)C)=CC1=O)c1ccccc1 (stereo not drawn) | ? | 4.5µM* | 8% | -13 | -3%
NC(Cc1ccc(N(CCCl)CCCl)cc1)C(=O)O (stereo not drawn) | . | 40µM* | 3%[57.1 µM] | -1 | .
CCOc1cncc(/C=C/CCNC)c1 | . | . | . | 3 | .
CCOc1ccc(C=C2C(=O)NC(=S)NC2=O)cc1OCC | 2% | 8.9µM* | 8%[57.1 µM] | . | .
O=C1C=CC(=O)C(Cl)=C1 | . | . | . | -22 | .
ClCCN(CCCl)/C(=C\c1ccccc1)c1ccnc2ccccc12 | . | ? | -24% | . | .
CCOC(=O)c1c(-n2c(C)cc(/C=C3\C(=O)NC(=O)N(C)C3=O)c2C)sc2c1CCCC2 | -10% | -34% | -9% | 0 | 1%
CCOC(=O)N(C)C(=O)CSP(=S)(OCC)OCC | . | . | . | 0 | .
O=C1NC(=O)C(=Cc2ccc3c(c2)OCO3)C(=O)N1 | . | . | . | 1 | -1%
CN(C)c1ccc(C=C2C(=O)NC(=S)NC2=O)cc1 | -25% | 4µM* | -10% | . | .
O=C1NC(=S)N(c2ccc(F)cc2)C(=O)/C1=C\c1ccoc1 | 28µM* | ? | 0%[57.1 µM] | -7 | -19%
Cc1cc(/C=C2\C(=O)NC(=O)N(c3ccc(Cl)cc3)C2=O)c(C)n1-c1sc2c(c1C#N)CCCC2 | ? | 50µM* | -5% | 3 | -6%
Cc1cc([N+](=O)[O-])c(Cl)cc1NC(=O)C(C)C | -17% | -10% | -10% | 2 | 3%
ClCCN(CCCl)c1ccc(/C=C/c2sc3ccccc3[n+]2CCCCI)cc1 | . | -30% | -4% | . | .
COc1ccc(/C=C2\C(=O)NC(=S)N(C)C2=O)cc1C | -16% | ? | -3%[57.1 µM] | -1 | 2%
Cc1ccc(OCCn2cccc2/C=C2/C(=O)NC(=O)N(Cc3ccco3)C2=O)cc1 | -21% | 40µM* | 4% | 1 | .
Cc1ncc(CO)c2c1Oc1nc(-c3ccccc3Cl)nc(SCc3ccccc3F)c1C2 | ? | 5% | 0% | . | .
Cc1ccc(N2C(=O)NC(=O)/C(=C\C=C\c3ccco3)C2=O)cc1C | -2% | 50µM* | -2% | 0 | 1%
CC(=O)C(O)C(c1ccccc1)c1c(O)c2ccccc2oc1=O (stereo not drawn) | . | . | . | 0 | .
CC(=O)OCC1=C[C@H]2[C@@H]3C(C)(C)[C@]3(OC(=O)Cc3ccccc3)C[C@@H](C)[C@]2(O)[C@@H]2C=C(C)C(=O)[C@@]2(O)C1 | . | . | . | 3 | .
CCCCN1C(=O)/C(=C/c2ccc(N3CCCCCC3)cc2)C(=O)NC1=S | . | . | . | -1 | -2%
O=C1NC(=O)C(=Cc2cccc(OCCOc3ccccc3)c2)C(=O)N1 | -10% | 16µM* | 1% | 5 | 1%
COc1ccc(N2C(=O)NC(=O)/C(=C/c3cccc(OC(=O)c4cccs4)c3)C2=O)cc1Cl | -16% | 10µM* | -8% | 8 | -3%
Cc1ccc(F)cc1NC(=O)c1ccc(Cn2nc(N3CCN(c4ccccc4)CC3)ccc2=O)o1 | ? | 8%[57.1 µM] | 2%[57.1 µM] | . | .
CCC(C)N1C(=O)/C(=C\c2cnc(N(C)C)nc2)C(=O)NC1=S (stereo not drawn) | -1% | 14µM* | 9%[57.1 µM] | -1 | -2%
SMILES | USP1-UAF1 inh | TrxR1 inh | TrxR1 substrate | FBPA coupling cs | GALK inh
O=C1NC(=O)C(=Cc2ccc(Sc3ccccc3)o2)C(=O)N1 | -17% | ? | 2%[57.1 µM] | 0 | 3%
Cc1cc(N2CCCCC2)ccc1C=C1C(=O)N(C)C(=S)N(C)C1=O | -5% | 11µM* | -1% | 5 | -1%
Cc1c(C=C2C(=O)N(C)C(=S)N(C)C2=O)c2ccccc2n1CC(=O)NCC1CCCO1 (stereo not drawn) | ? | 13µM* | -10% | . | -9%
CCC1CN2CCC1CC2C(Oc1cc2ccccc2c2ccccc12)c1ccnc2ccc(O)cc12 (stereo not drawn) | . | . | . | -29 | .
Cn1nc(-c2ccccc2)nc2c(=O)n(C)c(=O)nc1-2 | . | ? | 40µM* | . | .
C[n+]1c2cc(N)ccc2cc2ccc(N)cc21 | 4µM*! | -6% | -11% | -16 | .
C[C@H]1CC[C@@H]2[C@@H](C)[C@H]3[C@H](C[C@H]4[C@@H]5CC=C6C[C@@H](O[C@@H]7O[C@H](CO)[C@H](O)[C@H](O[C@@H]8O[C@H](CO)[C@@H](O)[C@H](O)[C@H]8O)[C@H]7O[C@@H]7O[C@@H](C)[C@H](O)[C@@H](O)[C@H]7O)CC[C@]6(C)[C@H]5CC[C@]34C)N2C1 | ? | 71µM* | 0% | -4 | .
CCC(C)N1C(=O)/C(=C\c2cc3c4c(c2)CCCN4CCC3)C(=O)NC1=S (stereo not drawn) | -19% | 32µM* | -1% | 1 | .
O=C1C(=O)c2ccccc2-c2ccccc21 | 1µM* | 10µM* | 3.2µM* | -82* | 3.2µM*
O=P(O)(O)c1ccccc1OCCOCCOCCOCCOc1ccccc1P(=O)(O)O | -5% | ? | -15% | 0 | -4%
O=C1NC(=O)N(Cc2ccco2)C(=O)/C1=C/C=C/c1ccco1 | -12% | 35µM* | -4% | -1 | -2%
CCCN1CCC[C@@H]2Cc3cn[nH]c3C[C@H]21 | . | . | . | 0 | .
C[C@@H]1O[C@@H](O[C@@H]2C=C3CC[C@@H]4[C@@H](CC[C@]5(C)[C@H](c6ccc(=O)oc6)CC[C@@]45O)[C@@]3(C)CC2)[C@H](O)[C@H](O)[C@H]1O | . | 9% | 4% | . | .
O=C(c1ccc(C(F)(F)F)cc1)N1CCC(c2noc(-c3ccc(S(=O)(=O)N4CCCC4)cc3)n2)CC1 | ? | 21% | -4% | . | .
C=C(C)C1Cc2c(ccc3c2OC2COc4cc(OC)c(OC)cc4C2C3=O)O1 (stereo not drawn) | . | . | . | -1 | .
COc1cccc([C@@]2(O)CCCCC2CN(C)C)c1 (stereo partly drawn) | . | . | . | -1 | .
CCOC(=O)CCCc1cc[c]([Sb](=[O])([OH])[OH])cc1 | . | 1.1µM* | -6% | . | .
CC(C)CN(CC(C)C)c1ccc(C=C2C(=O)NC(=S)NC2=O)cc1[N+](=O)[O-] | ? | 2.5µM* | -7% | -19 | -10%
CC(=O)Nc1ccc(OC(=O)N2CCN(/[N+]([O-])=N/Oc3ccc([N+](=O)[O-])cc3[N+](=O)[O-])CC2)cc1 | . | ? | -6% | . | .
O=C1NC(=O)N(Cc2ccc(F)cc2)C(=O)/C1=C\c1ccoc1 | -20% | 5%[57.1 µM] | 9%[57.1 µM] | 3 | .
Cc1ccc(OCCOc2cccc(C=C3C(=O)NC(=O)NC3=O)c2)c(C)c1 | ? | 7.9µM* | 2% | 4 | -3%
COc1cc(C=C2C(=O)NC(=O)NC2=O)ccc1OS(=O)(=O)c1ccccc1[N+](=O)[O-] | -18% | 6.3µM* | 5% | -3 | -4%
N#Cc1c(Oc2cccc(OS(=O)(=O)CCCC(F)(F)F)c2)cccc1C(F)(F)F | . | . | . | -7 | .
